{"source": "PubChem BioAssay (NCI)", "note": "About 83,000 compounds went through this panel and 20% of them were active in at least one assay; those are over-represented in the sample as a whole.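 In brief: 96-well plates, 48 h treatment, single concentration, percent growth endpoint.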 Active and inactive are the calls of the source."}
{"test_system": "UO-31 renal", "test": "NCI-60 one-dose screen, 48 h (100 = growth as untreated, 0 = no growth, -100 = all killed)", "details": "10 µM unless noted", "method": "Growth inhibition of the UO-31 human tumor cell line is measured as a screen for anti-cancer activity. Cells are grown in 96 well plates and exposed to the test compound for 48 hours. Compounds are tested at a single concentration, which is 10^-5 M for most compounds. The reported endpoint is percent growth (GI% or GIPRCNT), where numbers from 0 - 100% represent growth inhibition, and numbers from -100% - 0 represent cell death. For example, a value of 40 represents 60% growth inhibition. A value of 0 means no net growth occurred over the course of the experiment. A value of -40 indicates 40% of cells at the beginning of the experiment died by the end of the experiment. A value of -100 means all cells are dead at the end of the experiment.\nNCI-60 Human Tumor Cell Lines Screen was performed using the standard one-dose NCI protocol, which is described in more detail at https://dtp.cancer.gov/discovery_development/nci-60/default.htm.\nCompounds with GIPRCNT values below 10 were considered active. Activity score was based on GIPRCNT using the following formula: […]\nScore is 0 for GIPRCNT values of 100 or above, 50 for GIPRCNT values of 0, and 100 for GIPRCNT values of -100."}
{"compound": "CCN(CC)CCN1C(=O)c2c(c(C)c3c(oc4ccc(O)cc43)c2C)C1=O", "growth": "-92.4% (active)"}
{"compound": "O=[N+]([O-])c1cc(NS(=O)(=O)c2ccccc2)ccc1NS(=O)(=O)c1ccccc1", "growth": "95.8% (inactive)"}
{"compound": "COc1ccccc1N(C(C)=O)C1=C(Cl)C(=O)c2ccccc2C1=O", "growth": "11.4% (inactive)"}
{"compound": "CC/C=C\\C[C@H](O)C/C=C1/C(=O)C=C[C@@H]1C/C=C\\CCCC(=O)O", "growth": "74.3% (inactive)"}
{"compound": "CCN(CC)CCCN1C(=O)c2c(c(C)c3c(oc4ccc(OC)cc43)c2C)C1=O", "growth": "64.5% (inactive)"}
{"compound": "NC(N)=NS(=O)(=O)c1ccc(NC2=C(I)C(=O)c3ncccc3C2=O)cc1", "growth": "75.1% (inactive)"}
{"compound": "CN1CCN(c2ccc3nc4c(nc3c2C(F)(F)F)C(=O)c2ncccc2C4=O)CC1", "growth": "-19.1% (active)"}
{"compound": "COc1ccc(C2=CN3CC=CC3CC2=O)cc1", "note": "(stereo not given)", "growth": "103% (inactive)"}
{"compound": "C=C1C(=O)O[C@H]2[C@H]1CC/C(COC(=O)/C=C\\C(=O)NCc1ccc(Cn3c(=O)sn(CCCl)c3=O)cc1)=C\\CC[C@@]1(C)O[C@@H]21", "growth": "79.9% (inactive)"}
{"compound": "CCCC(CC)(C(=O)Nc1ccc2nc(C)cc(N)c2c1)C(=O)Nc1ccc2nc(C)cc(N)c2c1", "growth": "90.1% (inactive)"}
{"compound": "C=C(C)[C@@H]1CCC[C@]2(C(=O)O)CC[C@]3(C)[C@@H](CC[C@@H]4[C@@]5(C)C/C(=C/c6ccncc6)C(=O)C(C)(C)[C@@H]5CC[C@]43C)[C@@H]12", "growth": "19.7% (inactive)"}
{"compound": "COc1ccc(Nc2ncccc2/C=C/C(=O)c2cc(OC)c(OC)c(OC)c2)cc1", "growth": "-79.6% (active)"}
{"compound": "CC1CCN(C(=S)SCC(=O)NC(=O)c2ccccc2)CC1", "growth": "92% (inactive)"}
{"compound": "CCN(CC)c1ccc(CNc2cc(C)nc3ccccc23)cc1", "growth": "40% (inactive)"}
{"compound": "O=C(NNC(=O)c1nc2cc(F)ccc2n2cccc12)c1cnccn1", "growth": "33.3% (inactive)"}
{"compound": "O=C(/C=C/c1cccc(Cl)c1Cl)Nc1ncc(Cc2ccccc2Cl)s1", "growth": "44.6% (inactive)"}
{"compound": "CCN1C(=O)N(CC)C2C1NN=c1s/c(=C\\c3ccc(C(F)(F)F)cc3)c(=O)n12", "note": "(stereo not given)", "growth": "34.3% (inactive)"}
{"compound": "O=C(N=Nc1c(O)[nH]c2ccccc12)Nc1ccc(F)cc1", "growth": "72.8% (inactive)"}
{"compound": "NC1(CO)COC(c2ccccc2)OC1", "note": "(stereo not given)", "growth": "87.6% (inactive)"}
{"compound": "COc1cc(-c2nc3cc(Cl)c(Cl)cc3[nH]2)ccc1OCC(=O)N=Nc1c(O)[nH]c2ccc(Cl)cc12", "growth": "89% (inactive)"}
{"compound": "Cn1cc(-c2nn3cc(-c4cccs4)nc3s2)c2cc(F)ccc21", "growth": "35.8% (inactive)"}
{"compound": "CC1(C)NCCC[C@]2(C)[C@H]3CC[C@H]4[C@H]5[C@H](C(=O)/C=C/c6cccnc6)CCC[C@]5(CO)CC[C@@]4(C)[C@]3(C)CC[C@@H]12", "growth": "57.8% (inactive)"}
{"compound": "N=C(N)c1ccc(-c2ccc(-c3ccccc3)s2)cc1", "growth": "83.5% (inactive)"}
{"compound": "Cc1ccc2nc(NC(=O)CSc3nc(-c4ccccc4)c(C#N)c4nnnn34)sc2c1", "growth": "80.2% (inactive)"}
{"compound": "COc1cnc2c(c1)C(=O)c1c-2n(CCCCl)c(=O)c2ccncc12", "growth": "41.4% (inactive)"}
{"compound": "Clc1ccccc1-c1cnn2cc(-c3ccccc3)cnc12", "growth": "84.6% (inactive)"}
{"compound": "COc1ccc(C2CC(c3cc(OC)c(OC)c(OC)c3)=NO2)cc1OCCCCOc1cc2c(cc1OC)C(=O)N1CCC[C@H]1C=N2", "note": "(stereo not given in full)", "growth": "19.5% (inactive)"}
{"compound": "COc1cc(OC)c(/C=C/C(=O)c2c(O)cc(OC)c(C3CCN(C)CC3)c2OC)c(OC)c1", "growth": "-76.2% (active)"}
{"compound": "COC(=O)c1c2c(c(C)[n+]([O-])c1C)C(=O)C(NCc1ccc(OC)cc1)=CC2=O", "growth": "65.3% (inactive)"}
{"compound": "S=c1[nH]c(=S)c2c(-c3ccccc3)c(-c3ccccc3)oc2[nH]1", "growth": "81.6% (inactive)"}
{"compound": "COc1ccc2c(c1)/C(=N/c1n[nH]c(=S)s1)C(=O)N2", "growth": "74.3% (inactive)"}
{"compound": "CCN(CC)c1ccc(/C=N/NC(=O)Cc2ccc(Nc3ccnc(C(F)(F)F)c3)cc2)c(O)c1", "growth": "20.3% (inactive)"}
{"compound": "COc1cc(NC(=O)c2cncnc2Nc2ccc3c(ccn3Cc3ccccn3)c2)cc(OC)c1", "growth": "46% (inactive)"}
{"compound": "CCOC(=O)C#Cc1c(C(=O)OCC)nnn1Cc1ccc(C(F)(F)F)cc1", "growth": "1.49% (active)"}
{"compound": "Cc1ccc2c(-c3nnc(N)s3)cc(=O)oc2c1C", "growth": "80.2% (inactive)"}
{"compound": "COc1cc(Cl)c(C)cc1NC(=O)c1cc2ccccc2cc1O", "growth": "0.513% (active)"}
{"compound": "CC1=C2[C@@H](CC1)[C@]1(C)O[C@@](c3ccccc3)(C[C@H]1OC(=O)CO)[C@H]2OC(=O)/C=C/c1ccccc1", "growth": "-8.71% (active)"}
{"compound": "Cc1ccc(C(=O)c2ccc(CC(=O)NN3C(=O)c4ccccc4C3=O)n2C)cc1", "growth": "75.7% (inactive)"}
{"compound": "Nc1[nH]c(=S)nc2oc(-c3ccccc3)c(-c3ccccc3)c12", "growth": "86.9% (inactive)"}
{"compound": "C=C1C(=O)O[C@H]2[C@H]1CC/C(COC(=O)c1cc3cc(Cl)ccc3[nH]1)=C\\CC[C@@]1(C)O[C@@H]21", "growth": "-93.6% (active)"}
